In all, about 96,000 compounds went through this assay and about 19,000 (20%) were called active.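 Rule for the calls: active = blocking of liver enzyme CYP2C9 beyond about 50% at 5 µM (limit read from the data); inactive = the rest.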 These entries were drawn from the full list.
Molecular target: Cytochrome P450 2C9 (Homo sapiens) (UniProt P11712)
Experiment: blockers of cytochrome P450 2C9 activity – biochemical, luminescence, ADME assay, primary screen (AID 777)
Conditions: CYP2C9 Supersomes, luciferin-H conversion, at 5 µM, active compounds read high

Cytochrome P450 2C9 (Homo sapiens), sequence (P11712 whole entry, looked up): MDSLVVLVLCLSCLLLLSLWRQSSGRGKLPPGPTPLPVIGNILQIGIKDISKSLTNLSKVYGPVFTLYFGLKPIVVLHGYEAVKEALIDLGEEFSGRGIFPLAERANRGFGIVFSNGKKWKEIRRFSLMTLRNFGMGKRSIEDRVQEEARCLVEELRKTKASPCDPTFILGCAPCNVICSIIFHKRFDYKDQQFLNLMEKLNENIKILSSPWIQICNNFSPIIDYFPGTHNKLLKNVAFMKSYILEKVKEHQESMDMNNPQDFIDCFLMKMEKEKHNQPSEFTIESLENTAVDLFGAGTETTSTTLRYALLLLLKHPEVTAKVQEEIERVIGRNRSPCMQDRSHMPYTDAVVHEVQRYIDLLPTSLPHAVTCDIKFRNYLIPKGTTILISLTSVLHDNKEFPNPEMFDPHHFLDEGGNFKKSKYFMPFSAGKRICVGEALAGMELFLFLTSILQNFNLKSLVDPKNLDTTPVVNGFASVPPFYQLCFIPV

inhibition, inactive:
O=C1CSC(c2cccc(F)c2)N1c1ccccc1F (centres undefined) 3%
COc1ccc(NC(=O)Cn2c(=O)n(Cc3ccco3)c(=O)c3ccccc32)cc1 17.1%
O=C(/C=C/c1cccs1)c1cc(Cl)ccc1OC(=O)N1CCOCC1 28.1%
O=C(CCN1C(=O)c2ccncc2C1=O)Nc1ccc2c(c1)OCCO2 -3.9%
CC(C)(C)NC(=O)CN(Cc1cccs1)C(=O)CNS(=O)(=O)c1ccccc1 26.8%
O=C1c2oc3ccc(Br)cc3c(=O)c2C(c2cccc(F)c2)N1CCO (centres undefined) 23.9%
O=C(Nc1ccccc1C(=O)N1CCOCC1)C1CCC(=O)N1C1CCCC1 (centres undefined) -9.2%
CCCCN(C)Cc1c(C)[nH]c2ccc(Cl)cc2c1=O -10.7%
O=C(Nc1cnccn1)c1cccnc1 -0.8%
N#Cc1ccc(C(c2nnnn2CCc2ccccc2)N2CCCCCC2)cc1 (centres undefined) 8.8%
CCOC(=O)C1=C(CN2CCc3ccccc32)NC(=O)NC1c1ccc(Cl)cc1 (centres undefined) 4.7%
O=C(CC(NS(=O)(=O)c1ccc(Cl)cc1)c1ccco1)NC1CCCC1 (centres undefined) 18.5%
CSc1nsc(SC)c1NC(=O)OC1CCCCC1 21.9%
CCOc1cccc(C(=O)Nc2cccnc2)c1 4.7%
O=C(Nc1cccc2cccnc12)c1cccc(N2C(=O)CCC2=O)c1 -71.6%
O=C(NCc1ccccn1)c1cc2ccccc2oc1=O -26%
CCc1c(C)nc2cc(C)[nH]n2c1=O 16.4%
CCOc1ccc(/C(O)=C2/C(=O)C(=O)N(Cc3cccnc3)C2c2ccc(N(C)C)cc2)c(C)c1 (centres undefined) 20.8%
NS(=O)(=O)c1cccnc1Nc1cccc(Cl)c1 5.6%
Cc1nc(NC(=O)CCC(=O)O)sc1C(=O)N(C)C 24.5%
N#Cc1ccc(-c2ccc(F)cc2)nc1Sc1ccccc1 13.2%
c1ccc(-c2nnc3n2NC(c2ccc4c(c2)OCO4)S3)cc1 (centres undefined) 21.6%
CCn1ncc(Br)c1C(=O)Nc1cc(C)ccc1F -6.9%
N=c1ccn(CC(=O)NC(N)=O)c2ccccc12 -0.4%
COc1ccc(CC(=O)n2nc(-c3cccnc3)nc2N)cc1 9%
Cc1ccc(-c2csc3nnc(SCC(=O)NCc4ccco4)n23)cc1 40.9%
Cc1ccnc(-n2sc3ccccc3c2=O)n1 30.1%
Cc1ccc(NC(=S)NC(=O)c2ccc(-c3ccccc3)cc2)c(C)c1 19%
CCOC(=O)c1[nH]c2c(c1C)C(=O)CC(c1ccc(N(C)C)cc1)C2 (centres undefined) 36.2%
CSc1ccc(C#N)cc1NC(=O)c1ccc(Cl)cc1 6.3%
O=C(Nc1ccccc1[N+](=O)[O-])C1C(c2ccccc2)=C1c1ccccc1 18.8%
COc1cccc(-c2cc3nc4c(c(N5CCC6(CC5)OCCO6)n3n2)CCCC4)c1 49.8%
O=C1CC(C(F)(F)C(F)(F)C(F)(F)C(F)(F)F)=Nc2ccccc2N1 9%
CC1(C)CC(=O)c2cc(OCC(=O)NCC3CCCO3)ccc2O1 (centres undefined) 18.5%
COC(=O)C(C)C1Sc2ccccc2NC1=O (centres undefined) 2.8%
CCc1c(C)c2c(C)[nH]nc2oc1=O -66%
CCCCNc1nc2c(c(=O)[nH]c(=O)n2C)n1CCOc1ccccc1 23.9%
Cc1nc(SCC(=O)Nc2cc(C)on2)c2c(C)c(C)sc2n1 14%
O=C(c1ccc2c(c1)N(Cc1ccc(F)cc1)C(=O)CS2)N1CCOCC1 1.7%
O=C(NCC12CC3CC(C1)CC(CNC(=O)N1CCCC1)(C3)C2)N1CCCC1 -12.3%

inhibition, active:
Cc1ccc(SCC(=O)c2cc(C)c(OC(=S)N(C)C)c(C)c2)cc1 58.6%
CC(C)C(=O)N1CCN(c2nc(-c3ccccc3)c3c(c2C#N)CC(C)(C)OC3)CC1 97.1%
Cc1ccc(C)c(NS(=O)(=O)c2cc(Br)cnc2N)c1 63.5%
OCCN(Cc1ccccc1)Cc1ccc(Cl)cc1 87.6%
O=C(CN1C(=O)NC(Cc2ccccc2)(Cc2ccccc2)C1=O)NCC1CCCCC1 55%
COc1ccccc1NC(=O)CSc1nnc(Cc2cccn2C)n1-c1ccc(F)cc1 62.7%
CC(C)CCNc1nc(N2CCCC2)c2c(c1C#N)CCN(C)C2 69.7%
COc1ccc(CCNC(=O)CSc2nnc(-c3cccc(F)c3)o2)cc1OC 81.2%
COc1ccc(C(=O)c2c(C)oc3cc([N+](=O)[O-])c(O)c([N+](=O)[O-])c23)cc1 79.8%

From PubChem BioAssay AID777 (Sanford-Burnham Center for Chemical Genomics, 2007)
